# Results from PubChem BioAssay.
# Inconclusive results are not listed. Activity calls are given as the source filed them.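 The calls were made as follows, unless noted: active = inhibition above 50%, about 3 SD of the validation set; inactive = the rest.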
# Key:
# [1] = rapamycin-like changes in RPL19A-GFP expression – cell-based, S. cerevisiae, multiplex flow cytometry, primary screen (AID 1862; in the data active = percent of DMSO control GFP below about 86%;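 also: lower values mimic rapamycin by blocking the RPL19A rise seen in DMSO cells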); conditions: S. cerevisiae RPL19A-GFP strain, flow cytometry fluorescence, 3 h; at 10 µM; stronger effect = lower value
# [2] = TOR pathway GLN3 branch reporter MEP2-GFP changes – S. cerevisiae, multiplex flow cytometry, primary screen (AID 1867;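 active = GFP response, as percent of the DMSO control, above the screen-wide mean plus 3 SD, about 139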;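 also: median GFP channel fluorescence of barcode-gated MEP2-GFP cells measured by flow cytometry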); conditions: S. cerevisiae MEP2-GFP strain, 3 h, at 10 µM, stronger effect = higher value, 100% means same as DMSO wells
# [3] = TOR pathway RTG branch CIT2 reporter changes – S. cerevisiae, GFP fusion, multiplex flow cytometry, primary screen (AID 1870;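 active = percent response above a set limit, the screen-wide mean plus 3 SD, cut at about 130% in these data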;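 also: barcoded CIT2-GFP strain pooled with four other GFP strains with rapamycin as positive control; median GFP fluorescence per well over plate mean of DMSO wells so 100% = DMSO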); conditions: S. cerevisiae CIT2-GFP expression, 3 h, at 10 µM, stronger effect = higher value
# [4] = TOR pathway LAP4-GFP level changes – S. cerevisiae, multiplex flow cytometry, primary screen (AID 1873;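 active = GFP signal, as percent of the solvent control, above the screen mean plus 3 SD, about 149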); conditions: S. cerevisiae LAP4-GFP expression, 3 h, at 10 µM, stronger effect = higher value
# [5] = yeast AGP1-GFP level changes, GLN3 branch – cell-based, multiplex flow cytometry, S. cerevisiae, primary screen (AID 1887;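 active = GFP signal above the screen-wide mean plus 3 SD, that is over about 124.5% of the solvent control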;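 also: AGP1-GFP fusion strain of S. cerevisiae within a five-strain barcoded multiplex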); conditions: 3 h, at 10 µM, stronger effect = higher value
# [6] = reduced mouse 2C T cell binding to pMHC/ICAM-1 vesicles – MLPCN validation set, flow cytometry, LFA-1/ICAM-1 modulator project, pilot screen (AID 2523;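 active = response below a set limit, under 55% cells CD8-positive and vesicle-bound, and CD8 cells' 90th-percentile brightness under 279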;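 as to vesicle binding response: mean PE anti-B7-1 fluorescence of CD8+ cells relative to row control; 100% = QL9-loaded vesicles with DMSO vehicle in the same plate row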); conditions: 2C mouse CD8+ T cells, at 7 µM, stronger effect = lower value; double positive events: measured here: CD8+/vesicle+ event percentage
# [7] = target: Integrin beta-1 (Homo sapiens) + Integrin alpha-4 (Homo sapiens) (UniProt P13612+P05556); assay: alpha4beta1 integrin LIBS antibody binding reduction – U937 cells, HUTS-21 mAb, flow cytometry, validation set, VLA-4 allosteric modulator project, pilot screen (AID 2674); conditions: HUTS-21 LIBS mAb binding, at 6.7 µM, stronger effect = higher value, binding induced by LDV ligand;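 also: antibody binding induced by the VLA-4 ligand LDV present at three times its Kd; 0% = LDV ligand with antibody and no compound and 100% = antibody without LDV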
# Sequence of Integrin beta-1 (Homo sapiens) + Integrin alpha-4 (Homo sapiens) (P05556 whole entry, looked up): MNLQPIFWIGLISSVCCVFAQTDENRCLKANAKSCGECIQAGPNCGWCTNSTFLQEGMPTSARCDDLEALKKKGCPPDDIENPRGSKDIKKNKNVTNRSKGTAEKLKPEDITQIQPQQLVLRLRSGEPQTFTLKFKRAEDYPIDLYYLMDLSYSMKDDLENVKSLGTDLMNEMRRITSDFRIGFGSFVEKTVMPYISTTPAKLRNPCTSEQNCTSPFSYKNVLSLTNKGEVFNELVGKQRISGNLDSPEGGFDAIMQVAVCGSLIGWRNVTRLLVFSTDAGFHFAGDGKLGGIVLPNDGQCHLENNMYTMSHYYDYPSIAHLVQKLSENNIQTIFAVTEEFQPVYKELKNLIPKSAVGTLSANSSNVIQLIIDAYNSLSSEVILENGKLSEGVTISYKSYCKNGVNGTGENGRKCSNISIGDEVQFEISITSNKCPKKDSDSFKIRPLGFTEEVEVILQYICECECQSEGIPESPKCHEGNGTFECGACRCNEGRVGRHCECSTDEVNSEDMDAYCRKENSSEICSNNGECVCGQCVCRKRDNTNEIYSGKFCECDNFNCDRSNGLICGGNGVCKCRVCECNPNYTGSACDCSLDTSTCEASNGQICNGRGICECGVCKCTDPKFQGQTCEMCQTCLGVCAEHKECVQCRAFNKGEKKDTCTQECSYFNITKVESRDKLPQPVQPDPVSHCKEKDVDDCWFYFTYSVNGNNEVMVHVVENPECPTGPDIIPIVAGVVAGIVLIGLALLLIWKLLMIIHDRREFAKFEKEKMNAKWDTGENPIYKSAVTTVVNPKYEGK
# Sequence of Integrin beta-1 (Homo sapiens) + Integrin alpha-4 (Homo sapiens) (P13612 whole entry, looked up): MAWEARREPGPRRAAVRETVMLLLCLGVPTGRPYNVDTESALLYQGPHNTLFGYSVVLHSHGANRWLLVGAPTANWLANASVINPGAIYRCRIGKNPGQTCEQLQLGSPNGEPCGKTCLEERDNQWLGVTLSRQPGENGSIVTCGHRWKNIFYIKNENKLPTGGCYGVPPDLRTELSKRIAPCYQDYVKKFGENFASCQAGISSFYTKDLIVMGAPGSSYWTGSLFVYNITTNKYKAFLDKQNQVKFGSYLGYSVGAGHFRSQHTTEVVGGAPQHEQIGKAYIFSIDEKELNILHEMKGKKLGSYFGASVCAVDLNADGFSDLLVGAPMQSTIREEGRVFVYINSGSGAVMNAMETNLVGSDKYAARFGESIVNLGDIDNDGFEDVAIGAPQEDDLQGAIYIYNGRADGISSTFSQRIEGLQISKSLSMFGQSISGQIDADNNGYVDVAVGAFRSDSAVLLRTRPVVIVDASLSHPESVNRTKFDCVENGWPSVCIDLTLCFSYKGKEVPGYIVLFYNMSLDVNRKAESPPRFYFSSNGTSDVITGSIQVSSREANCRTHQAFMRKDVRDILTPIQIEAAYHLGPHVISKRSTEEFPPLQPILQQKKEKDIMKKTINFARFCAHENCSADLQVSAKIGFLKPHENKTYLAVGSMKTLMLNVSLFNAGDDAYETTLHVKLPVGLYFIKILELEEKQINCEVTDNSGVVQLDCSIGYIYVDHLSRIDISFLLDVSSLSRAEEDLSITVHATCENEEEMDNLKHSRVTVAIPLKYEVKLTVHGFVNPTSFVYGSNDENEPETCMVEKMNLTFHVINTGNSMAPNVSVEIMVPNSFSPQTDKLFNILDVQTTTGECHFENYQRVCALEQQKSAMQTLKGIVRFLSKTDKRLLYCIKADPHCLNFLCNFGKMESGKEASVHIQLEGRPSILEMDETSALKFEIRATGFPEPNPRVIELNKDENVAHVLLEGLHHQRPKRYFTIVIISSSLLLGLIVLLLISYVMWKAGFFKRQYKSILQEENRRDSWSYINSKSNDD
# [8] = calorie-restriction mimetic ROS inhibitors, yeast – validation compound set, pilot screen (AID 2706;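 active = superoxide response below 65% of plate, a cut near 3 SD across the whole screen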;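 also: yeast exposed to compound for one week at 30 degrees C before staining; 100% = mean of all compound wells on the same plate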); conditions: S. cerevisiae aging, superoxide DHE fluorescence; at 10 µM, stronger effect = lower value
# [9] = target: Beta-adrenergic receptor kinase 1 (Homo sapiens) (UniProt P25098); assay: GRK2 binders displacing RNA aptamer, biochemical, validation, human GRK2, bead flow cytometry (AID 488806;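 active = aptamer binding inhibition above 30%, about 3 SD of noise from non-fluorescent compounds; inactive = inhibition at or below 30%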); conditions: bead-bound GRK2, FAM-aptamer displacement, at 10 µM, stronger effect = higher value
# Sequence of Beta-adrenergic receptor kinase 1 (Homo sapiens) (P25098 whole entry, looked up): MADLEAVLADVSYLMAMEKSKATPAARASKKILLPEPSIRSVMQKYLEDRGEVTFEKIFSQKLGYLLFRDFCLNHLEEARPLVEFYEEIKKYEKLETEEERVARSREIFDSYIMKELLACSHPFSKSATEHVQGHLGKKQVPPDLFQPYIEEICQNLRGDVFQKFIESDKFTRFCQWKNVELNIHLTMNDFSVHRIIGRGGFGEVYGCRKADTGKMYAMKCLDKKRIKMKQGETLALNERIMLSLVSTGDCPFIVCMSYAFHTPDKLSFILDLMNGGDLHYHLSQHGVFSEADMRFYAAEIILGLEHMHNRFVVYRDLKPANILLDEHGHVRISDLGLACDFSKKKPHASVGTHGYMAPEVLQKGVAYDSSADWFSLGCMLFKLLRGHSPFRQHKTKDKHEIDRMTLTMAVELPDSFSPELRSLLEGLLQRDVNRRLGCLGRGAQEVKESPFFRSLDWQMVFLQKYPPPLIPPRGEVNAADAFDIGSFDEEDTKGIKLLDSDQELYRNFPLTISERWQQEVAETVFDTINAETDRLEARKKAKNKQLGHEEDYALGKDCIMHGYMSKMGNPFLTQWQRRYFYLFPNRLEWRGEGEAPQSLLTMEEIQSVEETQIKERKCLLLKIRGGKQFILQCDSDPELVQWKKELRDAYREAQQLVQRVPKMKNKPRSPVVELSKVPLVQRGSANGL
# [10] = target: AP-2 complex subunit beta (Homo sapiens) (UniProt P63010); assay: beta-arrestin/AP2 interaction blockers – biochemical, validation set, GST-AP2 beads, flow cytometry, pilot screen (AID 504541;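 active = inhibition above 54%, about 3 SD of non-fluorescent compounds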;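 also: AP2 carries R879A mutation and is captured from E. coli lysate; bead-bound FITC arrestin peptide fluorescence measuring arrestin peptide binding to AP2; 0% = DMSO wells and 100% = excess unlabeled arrestin peptide control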); conditions: FITC arrestin peptide, at 10 µM, stronger effect = higher value, AP2 beta2 appendage fragment, R879A mutant
# Sequence of AP-2 complex subunit beta (Homo sapiens) (P63010 whole entry, looked up, the tested form may be a part, one chain of several): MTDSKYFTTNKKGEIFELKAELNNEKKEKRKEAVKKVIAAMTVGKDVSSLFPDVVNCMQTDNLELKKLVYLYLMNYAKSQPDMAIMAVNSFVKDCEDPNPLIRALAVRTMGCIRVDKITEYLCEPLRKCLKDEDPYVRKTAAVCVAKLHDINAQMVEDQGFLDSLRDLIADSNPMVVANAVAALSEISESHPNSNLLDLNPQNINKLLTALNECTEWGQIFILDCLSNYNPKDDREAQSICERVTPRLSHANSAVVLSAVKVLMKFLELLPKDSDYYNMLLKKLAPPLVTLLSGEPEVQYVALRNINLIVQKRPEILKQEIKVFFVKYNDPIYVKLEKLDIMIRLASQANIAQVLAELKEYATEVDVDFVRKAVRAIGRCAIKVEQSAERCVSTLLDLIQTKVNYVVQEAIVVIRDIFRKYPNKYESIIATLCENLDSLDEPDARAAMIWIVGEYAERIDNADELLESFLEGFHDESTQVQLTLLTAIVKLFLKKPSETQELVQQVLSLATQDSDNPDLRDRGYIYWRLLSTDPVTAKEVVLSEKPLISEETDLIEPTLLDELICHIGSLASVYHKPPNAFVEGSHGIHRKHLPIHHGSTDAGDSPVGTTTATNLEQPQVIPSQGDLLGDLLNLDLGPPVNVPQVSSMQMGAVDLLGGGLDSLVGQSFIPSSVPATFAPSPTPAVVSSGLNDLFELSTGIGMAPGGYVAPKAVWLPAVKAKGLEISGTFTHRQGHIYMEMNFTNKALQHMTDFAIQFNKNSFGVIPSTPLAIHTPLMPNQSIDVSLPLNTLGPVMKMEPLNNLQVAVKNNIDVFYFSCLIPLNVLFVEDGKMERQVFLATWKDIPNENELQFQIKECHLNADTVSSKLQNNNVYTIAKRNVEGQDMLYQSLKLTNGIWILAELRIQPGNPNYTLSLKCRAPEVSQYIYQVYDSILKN
# [11] = cytosolic pH regulators acting via V-ATPase – S. cerevisiae, pHLuorin, HTS validation (AID 504600; in the data active = response above about 15%;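 also: plate controls were DMSO for no effect and reference compound for full effect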); conditions: V-ATPase proton transport, at 10 µM, stronger effect = higher value
# [12] = test system: anti-desmoglein-3 scFv antibody binding to human DSG3; assay: blockers of pathogenic pemphigus antibody–desmoglein-3 binding – biochemical, validation compound set, bead-based, flow cytometry, pilot screen (AID 588368;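 active = binding below the plate cutoff, the plate median minus 3 SD, with a reading above zero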;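 also: signal is the median channel fluorescence of bead-bound GFP antibody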); conditions: Protein G beads, DSG3-Fc, scFv-GFP binding, at 10 µM, stronger effect = lower value
# [13] = Nile Red efflux blockade in pump-expressing yeast – validation compound set, multiplex, phenotypic, pilot screen (AID 588506;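 active = efflux inhibition above 0.42, the validation set average plus 4 SD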;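 also: Nile Red retained in cells so higher fluorescence means more efflux inhibition; 0 = negative control wells and 1 = enniatin B 25 µM full block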); conditions: S. cerevisiae pump-expressing triplex, Nile Red efflux flow cytometry; at 10 µM; stronger effect = higher value; the pumps come from Candida albicans
# [14] = target: ATP-binding cassette sub-family B member 6 (Homo sapiens) (UniProt Q9NP58); assay: blockers of ABCB6-driven porphyrin uptake – K562-ABCB6 cells, flow cytometry, validation set, pilot screen (AID 588550;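 active = inhibition above the screen-wide mean plus 3 SD, about 51%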;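 also: 0% = DMSO wells and 100% = benzethonium chloride 70 µM positive control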); conditions: K562-ABCB6 porphyrin accumulation, 1 h, at 10 µM, stronger effect = higher value
# Sequence of ATP-binding cassette sub-family B member 6 (Homo sapiens) (Q9NP58 whole entry, looked up): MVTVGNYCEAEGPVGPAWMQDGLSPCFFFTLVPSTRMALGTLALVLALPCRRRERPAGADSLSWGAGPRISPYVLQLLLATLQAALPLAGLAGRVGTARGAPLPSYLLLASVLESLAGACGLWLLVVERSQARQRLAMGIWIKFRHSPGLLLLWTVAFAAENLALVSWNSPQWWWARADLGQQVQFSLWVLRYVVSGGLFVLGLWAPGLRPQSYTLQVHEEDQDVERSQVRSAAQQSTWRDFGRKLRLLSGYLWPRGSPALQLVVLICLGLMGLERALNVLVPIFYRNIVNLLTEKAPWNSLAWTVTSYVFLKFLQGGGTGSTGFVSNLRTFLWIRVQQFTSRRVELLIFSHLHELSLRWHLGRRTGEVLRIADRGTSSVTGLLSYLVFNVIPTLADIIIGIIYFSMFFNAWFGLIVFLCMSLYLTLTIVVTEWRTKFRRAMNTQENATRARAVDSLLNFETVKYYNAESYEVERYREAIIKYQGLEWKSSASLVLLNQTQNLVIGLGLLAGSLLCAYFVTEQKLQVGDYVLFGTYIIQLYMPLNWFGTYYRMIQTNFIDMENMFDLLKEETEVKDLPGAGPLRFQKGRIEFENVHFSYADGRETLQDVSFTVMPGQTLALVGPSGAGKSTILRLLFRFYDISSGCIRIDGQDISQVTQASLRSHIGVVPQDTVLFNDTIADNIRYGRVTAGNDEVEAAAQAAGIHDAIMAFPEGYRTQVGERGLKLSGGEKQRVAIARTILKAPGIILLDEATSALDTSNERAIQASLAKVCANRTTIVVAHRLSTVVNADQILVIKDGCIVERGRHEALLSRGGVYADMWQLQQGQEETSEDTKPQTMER
# [15] = AML differentiation inducers, ER-HoxA9 marrow cells – cell-based, GFP/MAC1 double positive, flow cytometry, validation set, primary screen (AID 588685;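 active = differentiation response of at least 50%, scaled between solvent and reference control, from cells with both markers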;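 also: compound exposure lasts four days before antibody staining and flow analysis; 0% = DMSO wells and 100% = 5 µM fulvestrant positive control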); conditions: stronger effect = higher value, normalized: vehicle 0, fulvestrant 100
Compound,percent of DMSO control GFP [1],GFP response vs DMSO [2],percent response of DMSO control [3],GFP response vs DMSO [4],"GFP response, % of DMSO [5]",double positive events [6] [%],vesicle binding response [6],inhibition [7],superoxide response (% of plate) [8],aptamer binding inhibition [9],inhibition [10],response [11],binding (% of control) [12],efflux inhibition (fraction of control) [13],inhibition [14],differentiation response [15]
Cc1ccc2c(c1)OC(=O)CC2c1ccccc1 (centres undefined),100% (inactive),104% (inactive),96.9% (inactive),102% (inactive),99.6% (inactive),58,168% (inactive),12.8% (inactive),111% (inactive),5% (inactive),31.1% (inactive),-9.91% (inactive),95.6% (inactive),0.06 (inactive),0% (inactive),-11.5% (inactive)
COc1ccc2nc(NC(=O)Nc3ccccc3)sc2c1,105% (inactive),96.9% (inactive),111% (inactive),89.3% (inactive),96% (inactive),50.6,173% (inactive),10% (inactive),92.7% (inactive),-1% (inactive),0.98% (inactive),70.8% (active),95.7% (inactive),-0.47 (inactive),1% (inactive),-22.8% (inactive)
Nc1cccc2c1nnn2C1OC(CO)C(O)C(O)C1O (centres undefined),104% (inactive),94.8% (inactive),102% (inactive),85.3% (inactive),102% (inactive),58,192% (inactive),-3.97% (inactive),82.8% (inactive),0% (inactive),-6.04% (inactive),4.02% (inactive),105% (inactive),-0.05 (inactive),4% (inactive),-18% (inactive)
O=C(O)CCSc1nc2ccccc2s1,104% (inactive),99.9% (inactive),102% (inactive),106% (inactive),95.8% (inactive),49.5,183% (inactive),-9.57% (inactive),115% (inactive),7% (inactive),-3.62% (inactive),-1.68% (inactive),101% (inactive),0.44 (active),8% (inactive),17.6% (inactive)
Cc1ccccc1C(OCCN(C)C)c1ccccc1 (centres undefined),101% (inactive),98.9% (inactive),102% (inactive),85.3% (inactive),94.6% (inactive),51.2,111% (inactive),10.9% (inactive),106% (inactive),1% (inactive),-8.71% (inactive),9.28% (inactive),98.7% (inactive),0.03 (inactive),4% (inactive),-22.8% (inactive)
CC1(C)Cc2ccccc2C(C(Cc2ccccc2)C(N)=O)=N1 (centres undefined),100% (inactive),99.9% (inactive),106% (inactive),89.3% (inactive),92.7% (inactive),51,132% (inactive),24% (inactive),116% (inactive),3% (inactive),-4.92% (inactive),6.35% (inactive),101% (inactive),0.44 (active),9% (inactive),-5.05% (inactive)
COCCn1c(/C=C/c2ccccc2)nc2ccccc21,96.8% (inactive),101% (inactive),93% (inactive),93.3% (inactive),87.9% (inactive),59.7,149% (inactive),1.62% (inactive),92.6% (inactive),2% (inactive),10.5% (inactive),0.08% (inactive),105% (inactive),0.22 (inactive),6% (inactive),-5.05% (inactive)
O=C(Nc1cccc(Cl)c1)N1CCN2C(=O)c3ccccc3C12c1ccccc1 (centres undefined),100% (inactive),98.9% (inactive),96.9% (inactive),92.3% (inactive),96.3% (inactive),58.4,153% (inactive),0.69% (inactive),92.6% (inactive),3% (inactive),0.48% (inactive),2.99% (inactive),102% (inactive),0.29 (inactive),7% (inactive),-13.1% (inactive)
O=c1c(-c2ccc3c(c2)OCCO3)coc2cc(OC3OC(CO)C(O)C(O)C3O)ccc12 (centres undefined),103% (inactive),101% (inactive),106% (inactive),90.3% (inactive),103% (inactive),63.1,127% (inactive),1.62% (inactive),93.4% (inactive),6% (inactive),-2.44% (inactive),-2.72% (inactive),102% (inactive),-0.28 (inactive),8% (inactive),-14.7% (inactive)
COc1ccc([C@@H]2Sc3ccccc3N(CCN(C)C)C(=O)[C@@H]2OC(C)=O)cc1,104% (inactive),102% (inactive),105% (inactive),93.3% (inactive),101% (inactive),62.9,200% (inactive),-0.24% (inactive),101% (inactive),-1% (inactive),5.2% (inactive),-4.23% (inactive),99.1% (inactive),0.03 (inactive),-227% (inactive),-8.27% (inactive)
CCOc1ccc(C(=O)/C=C/c2cc(OC)c(OC)c(OC)c2)cc1,97.1% (inactive),105% (inactive),92% (inactive),105% (inactive),89.4% (inactive),54.7,209% (inactive),-0.24% (inactive),91.6% (inactive),-3% (inactive),4.7% (inactive),1.41% (inactive),104% (inactive),0.25 (inactive),4% (inactive),40.2% (inactive)
Cc1nc2sccn2c(=O)c1CCN1CCC(=C(c2ccc(F)cc2)c2ccc(F)cc2)CC1,101% (inactive),98.6% (inactive),105% (inactive),121% (inactive),121% (inactive),61.2,217% (inactive),2.29% (inactive),86.3% (inactive),-2% (inactive),-0.42% (inactive),-6.88% (inactive),109% (inactive),0.08 (inactive),2% (inactive),-4% (inactive)
O=C(CCCN1CC=C(n2c(=O)[nH]c3ccccc32)CC1)c1ccc(F)cc1,98.1% (inactive),95.9% (inactive),106% (inactive),93.3% (inactive),97.2% (inactive),63,237% (inactive),5.36% (inactive),97.2% (inactive),-3% (inactive),-14.3% (inactive),-6.07% (inactive),104% (inactive),-0.05 (inactive),6% (inactive),-19.6% (inactive)
CCCOc1ccc(-c2cc(C(=O)NCC3CCCO3)c3ccccc3n2)cc1 (centres undefined),99.5% (inactive),102% (inactive),91% (inactive),105% (inactive),84.4% (inactive),55.9,199% (inactive),13.8% (inactive),91.2% (inactive),1% (inactive),-3.49% (inactive),6.44% (inactive),97.3% (inactive),0.18 (inactive),12% (inactive),7.87% (inactive)
COC(=O)c1cc(OC)c(OC)c(OC)c1[N+](=O)[O-],103% (inactive),97.9% (inactive),107% (inactive),108% (inactive),105% (inactive),58.1,186% (inactive),-0.24% (inactive),107% (inactive),4% (inactive),-11.6% (inactive),39.5% (active),99% (inactive),0.14 (inactive),3% (inactive),-21.2% (inactive)
CC(O)Cn1cnc2c1c(=O)n(C)c(=O)n2C (centres undefined),95.1% (inactive),93.8% (inactive),111% (inactive),94.3% (inactive),98.7% (inactive),50,150% (inactive),4.42% (inactive),105% (inactive),0% (inactive),-14.4% (inactive),0.41% (inactive),101% (inactive),-0.24 (inactive),4% (inactive),-14.7% (inactive)
O=C1N=c2ccccc2=C1c1[nH]c(=S)[nH]c1O,98.8% (inactive),96.9% (inactive),106% (inactive),81.3% (inactive),99.6% (inactive),56.8,181% (inactive),2.56% (inactive),98.7% (inactive),-2% (inactive),2.65% (inactive),3.63% (inactive),98% (inactive),-0.12 (inactive),8% (inactive),-19.6% (inactive)
COc1ccccc1-c1ccc(/C=C2/C=C(CC(C)C)OC2=O)o1,99.5% (inactive),101% (inactive),93% (inactive),105% (inactive),90.1% (inactive),58.1,120% (inactive),-43.1% (inactive),103% (inactive),2% (inactive),2.34% (inactive),1.04% (inactive),99.5% (inactive),0.75 (active),5% (inactive),-22.8% (inactive)
COc1ccc(C2(CCN=Cc3ccc(N(C)C)cc3)CCOC(C)(C)C2)cc1 (centres undefined),104% (inactive),102% (inactive),99.8% (inactive),95.4% (inactive),95.2% (inactive),58.8,222% (inactive),-3.97% (inactive),98.3% (inactive),0% (inactive),-3.62% (inactive),-4.5% (inactive),128% (inactive),-0.24 (inactive),12% (inactive),7.87% (inactive)
